Sm TGR inh: qHTS Assay for the Inhibitors of Schistosoma Mansoni Peroxiredoxins; Schistosoma mansoni thioredoxin glutathione reductase (TGR), Q962Y6; purified TGR, DTNB reduction, TNB absorbance 405 nm; Potency, µM (doses to about 114 µM), for the others: at the highest dose activity change, negative = inhibition, actives largely listed as inhibitors; 3% of 360,000 active; active = well fitted inhibition curve with a large enough effect; inconclusive = small, poorly fitted or top-dose-only effect; inactive = no such curve, though single readings can be large or run the other way; note: % is set by controls: 0 for no effect and ±100 for the full control effect; nearly all actives have a fitted effect of over 60% in size
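TGR 20 nM + NADPH 100 uM (dispensed conc.), cpd preinc 15 min RT; start with NADPH (500 uM addition) then DTNB (15 mM addition). Kinetic TNB absorbance, 405 nm filter. Four-parameter Hill fit across titration.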
SARS PLpro yeast: qHTS of Yeast-based Assay for SARS-CoV PLP; Potency, µM (top dose mostly 32.9 µM), for the others: at the highest dose activity, positive = growth rescue, usual class: activators; 0.19% of 330,000 active; S. cerevisiae expressing SARS-CoV PLpro, growth rescue; AID 485353, 2010; calls by dose curve; note: 0% is about no effect; nearly all actives have a fitted effect of over 55% in size
* hit, by the source's call. Compounds with a hit are over-represented: about 3% of the library has one in this group of screens. Potency is the fitted concentration of half-maximal effect.

For COc1ccc(-c2nc3c(C#N)c[nH]n3c2NC2CCCCC2)cc1 the results were Sm TGR inh -2%.
For Cc1ccc(NC(=O)Cn2cc3c(n2)CCC(C)C3)cc1C (stereo not drawn) the results were Sm TGR inh 0%.
For c1ccc(-c2nccc(-c3ccco3)n2)nc1 the results were Sm TGR inh -19% and SARS PLpro yeast 1%.
`CC(C)(C)C1CCc2onc(C(=O)Nc3sc4c(c3C#N)CCCC4)c2C1` (stereo not drawn) gave Sm TGR inh 5%.
Screening Cc1ccc(C)c(S(=O)(=O)Nc2ccc(O)c(Sc3ncn[nH]3)c2)c1 returned Sm TGR inh 50µM* and SARS PLpro yeast 0%.
`CC(C)Oc1ccc(CNC(=O)c2cnc3sc(N4CCCC4)nn3c2=O)cc1` gave Sm TGR inh -3%.
Screening Cc1ccc(-c2csc3nc(C)n(-n4c(C)ccc4C)c(=O)c23)o1 returned Sm TGR inh 6.3µM* and SARS PLpro yeast -8%.
Screening CCCCCCN(C(=O)CCl)c1ccccc1 returned Sm TGR inh 2.5µM* and SARS PLpro yeast 1%.
CCOc1cc(/C=C2\C(=O)N(Cc3ccco3)C(C)=C2C(=O)OC)ccc1O was read as SARS PLpro yeast 0%.
Screening CC(C)=CCC/C(C)=C/CC/C(C)=C/CC/C(C)=C/CC1=C(C)C(=O)c2ccccc2C1=O returned Sm TGR inh 32µM* and SARS PLpro yeast 2%.
CC(C)Oc1ccc(C(=O)NC(=S)Nc2ccc(Cl)c(C(=O)O)c2)cc1 was read as Sm TGR inh 40µM* and SARS PLpro yeast 2%.
For Cc1cccc(-n2nnnc2S(C)(=O)=O)c1 the results were Sm TGR inh 2.5µM*.
COc1cc(-c2nc3ccccn3c2/N=C/c2cc(OC)c(O)cc2Cl)ccc1O was read as Sm TGR inh 25µM* and SARS PLpro yeast -9%.
`CCc1cccc(NC(=O)Cn2c(=O)n(CCC(=O)NCc3ccccc3Cl)c(=O)c3sccc32)c1` gave Sm TGR inh 4%.
For O=C1C2C3C=CC(C3=C(c3ccccc3)c3ccccc3)C2C(=O)N1CCO (stereo not drawn) the results were Sm TGR inh 8% and SARS PLpro yeast -2%.
For NCc1oc(-c2ccccc2)cc1C(=O)O the results were Sm TGR inh 45µM* and SARS PLpro yeast -2%.
Screening CCOn1c(=O)c(-c2cccs2)[n+]([O-])c2ccccc21 returned Sm TGR inh -28% and SARS PLpro yeast -3%.
For O=C(CSc1nc2c(oc3ccccc32)c(=O)[nH]1)Nc1cccc(Cl)c1 the results were Sm TGR inh -3%.
Screening O=C1NC(c2cccnc2)Nc2sc3c(c21)CCCC3 (stereo not drawn) returned Sm TGR inh 45µM* and SARS PLpro yeast -29%.
COC(=O)c1ccc(C2C(C(=O)c3cc4ccccc4o3)=C(O)C(=O)N2CCN2CCOCC2)cc1 (stereo not drawn) was read as Sm TGR inh inconclusive and SARS PLpro yeast 1%.
CCn1c(C(=O)NCCc2ccc(S(N)(=O)=O)cc2)cc2sc(Cl)cc21 was read as Sm TGR inh -1%.
For Fc1ccc(NCc2ccccc2-c2nnc(-c3ccccc3Cl)o2)cc1Cl the results were Sm TGR inh 30%.
`N#Cc1nc(COc2cccc(Cl)c2)oc1NCCN1CCOCC1` gave Sm TGR inh 35µM* and SARS PLpro yeast 0%.
`O=C(COC(=O)/C=C/c1cccc([N+](=O)[O-])c1)NCCCN1CCCC1=O` gave Sm TGR inh -3% and SARS PLpro yeast -7%.
`Cc1cccc(NC(=O)CSc2nc(N)cc(N)n2)c1` gave Sm TGR inh 4% and SARS PLpro yeast 14%.
`CN(C)CCCN(C(=O)COc1ccccc1)c1nc2ccc(F)cc2s1` gave Sm TGR inh 2% and SARS PLpro yeast 1%.
Screening O=C(CCC(=O)N(c1ccc(F)cc1)C(C(=O)NC1CCCC1)c1ccncc1)Nc1cccnc1 (stereo not drawn) returned Sm TGR inh 0% and SARS PLpro yeast 1%.
O=C1CC(NCc2ccc(F)cc2)C(=O)N1c1ccccc1 (stereo not drawn) was read as SARS PLpro yeast -3%.
For CC1(C)CC(=O)c2c(oc3c(Cl)cc(NS(=O)(=O)c4ccc(Cl)cc4)cc23)C1 the results were Sm TGR inh -9%.
`NS(=O)(=O)c1ccc(NC(=S)Nc2cc(Cl)c(Cl)cc2Cl)cc1` gave Sm TGR inh 32µM* and SARS PLpro yeast 3%.
Screening O=C(/C=C/c1ccccc1Cl)Nc1cccc(O)c1 returned Sm TGR inh 4% and SARS PLpro yeast 2%.
`COc1cccc(CNC(=O)C2CCN(C(=O)c3sccc3-n3cccc3)CC2)c1` gave Sm TGR inh -4%.
CCCCNc1nc(Oc2ccc(=O)n(-c3ccccc3)n2)nc(N(CC)CC)n1 was read as Sm TGR inh 1%.
Cc1ccc(-c2nc3ccccc3[nH]2)cc1NC(=O)COc1ccccc1[N+](=O)[O-] was read as Sm TGR inh 9%.
Screening COc1ccccc1CNC(=O)c1ccc(-c2nc(CS(=O)(=O)c3ccc(C)cc3)c(C)o2)cc1 returned Sm TGR inh -17%.
COC(=O)c1sc(N)c(C(=O)OC)c1Cn1ncc(Cl)c(Cl)c1=O was read as Sm TGR inh 0.32µM* and SARS PLpro yeast 11%.
Screening COc1ccccc1C(=O)Nc1cccc(C(=O)OCc2cc(=O)n3c4c(sc3n2)CCCC4)c1 returned Sm TGR inh 0%.
`O=C(CCCCCn1c(=O)c2sccc2n(Cc2ccccc2Cl)c1=O)NCc1ccc2c(c1)OCO2` gave Sm TGR inh 6%.
Screening COc1ccccc1CNC(=O)COC(=O)/C=C/c1ccc(OC(F)F)c(OC)c1 returned Sm TGR inh -1% and SARS PLpro yeast 1%.
`CCCc1cc(=O)n2[nH]c(NC(=O)c3ccc(C(C)(C)C)cc3)nc2n1` gave Sm TGR inh 7%.
For COc1cc(CN2CCN(C(=O)CC(C)C)CC2)cc(OC)c1O the results were Sm TGR inh 13µM* and SARS PLpro yeast 4%.
For Cc1cc(C)c2nc(N(Cc3cccnc3)C(=O)CCOc3ccccc3)sc2c1 the results were Sm TGR inh 44%.
For COC(=O)c1cc(NC(=O)c2cc3c(-c4ccccc4F)nn(C)c3s2)cc(C(=O)OC)c1 the results were Sm TGR inh 4%.
Cc1ccc(NC(=O)Nc2nnc(N3CCCC3)s2)cc1C was read as Sm TGR inh -7%.
Screening Oc1ccccc1C=Nc1cccc2ccccc12 returned Sm TGR inh 6% and SARS PLpro yeast 3%.
Screening CCOc1ccccc1NC(=O)N1CCC(NC(=O)c2cccc(C)c2)CC1 returned Sm TGR inh 25µM* and SARS PLpro yeast 5%.
Clc1ccc(OCc2nnc(SCCN3CCCCC3)n2Cc2ccco2)cc1 was read as Sm TGR inh 25µM* and SARS PLpro yeast 4%.
`CCS(=O)(=O)N1CC(=O)N(c2cc(C)cc(C)c2)C(C)(C(=O)NC2CCCCC2)C1` (stereo not drawn) gave Sm TGR inh 1%.
Screening Cc1ccc2oc(=O)c3cc(C(=O)NCCCN4CCN(C)CC4)sc3c2c1 returned Sm TGR inh -1% and SARS PLpro yeast -1%.
For CCn1c(=O)c2cc(C(=O)NCc3cc(OC)ccc3OC)sc2c2ccccc21 the results were Sm TGR inh -1%.
For CCN(CC)C(=O)CSc1nnc(-c2ccc(S(=O)(=O)N3CCOCC3)cc2)n1C the results were Sm TGR inh 2% and SARS PLpro yeast 0%.
COc1ccc(N2CC(NC(=O)c3ccc(OC(C)C)cc3)CC2=O)cc1 (stereo not drawn) was read as Sm TGR inh 12%.
